Experimental data as given in PMC5700166.
Numbering of substitutions follows the chain as printed.

Columns and labels:
Assay in all cases: protein-binding microarray (PBM); PBM: ~300 nM protein, 6 mM HEPES pH 7.8, 80 mM KCl, 0.5 mM EDTA, 0.5 mM EGTA, 6% glycerol, 35 ng/ul poly-dIdC, 1% milk, 1 h, room temperature; Ap Aiptasia and Nv Nematostella (sea anemones) / Co Capsaspora / Aq Amphimedon (sponge) / Dm Drosophila / Hu human; RHD is the Rel homology domain; high values mean tight binding
Details in all cases: dsDNA, one strand shown
GST-Ap-NF-kB RHD = target: T1, GST-Ap-NF-kB RHD (Exaiptasia pallida (Aiptasia), UniProt A0A913YAJ5 2-422)
T1 sequence: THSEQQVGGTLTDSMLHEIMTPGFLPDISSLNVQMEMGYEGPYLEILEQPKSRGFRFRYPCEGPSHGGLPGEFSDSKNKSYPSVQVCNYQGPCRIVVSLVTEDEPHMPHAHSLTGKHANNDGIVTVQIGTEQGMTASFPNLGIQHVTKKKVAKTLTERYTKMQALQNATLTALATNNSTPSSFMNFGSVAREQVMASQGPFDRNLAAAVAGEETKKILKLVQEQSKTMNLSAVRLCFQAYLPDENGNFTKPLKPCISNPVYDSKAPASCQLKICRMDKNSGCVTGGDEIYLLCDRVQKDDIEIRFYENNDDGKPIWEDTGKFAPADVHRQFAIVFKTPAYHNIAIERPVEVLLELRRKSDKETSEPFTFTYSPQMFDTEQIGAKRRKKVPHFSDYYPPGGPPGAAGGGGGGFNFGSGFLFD

[1] = target: T2, GST-Nv-NF-kB (Cys allele) (Nematostella vectensis, UniProt E5G601 2-411)
T2 sequence: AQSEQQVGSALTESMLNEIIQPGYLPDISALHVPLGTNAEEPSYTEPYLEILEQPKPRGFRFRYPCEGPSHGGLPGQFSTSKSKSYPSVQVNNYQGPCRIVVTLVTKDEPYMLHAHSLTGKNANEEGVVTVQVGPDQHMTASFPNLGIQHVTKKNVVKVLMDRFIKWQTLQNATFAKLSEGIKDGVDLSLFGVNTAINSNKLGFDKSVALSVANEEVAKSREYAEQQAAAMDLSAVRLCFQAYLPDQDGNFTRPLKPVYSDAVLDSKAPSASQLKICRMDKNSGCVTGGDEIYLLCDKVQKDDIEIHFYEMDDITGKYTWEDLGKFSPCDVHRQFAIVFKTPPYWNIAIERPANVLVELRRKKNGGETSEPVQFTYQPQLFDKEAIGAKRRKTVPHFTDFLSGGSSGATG

[2] = target: T3, GST-Nv-NF-kB (Ser allele) (Nematostella vectensis, UniProt A7UNT2 2-411)
T3 sequence: T2 sequence with Q21R, C66S, S207N, E215Q, V217A, E225K, A268E, D399E

GST-Co-NF-kB = target: T4, GST-Co-NF-kB (Capsaspora owczarzaki, UniProt F1ARL5 200-546)
T4 sequence: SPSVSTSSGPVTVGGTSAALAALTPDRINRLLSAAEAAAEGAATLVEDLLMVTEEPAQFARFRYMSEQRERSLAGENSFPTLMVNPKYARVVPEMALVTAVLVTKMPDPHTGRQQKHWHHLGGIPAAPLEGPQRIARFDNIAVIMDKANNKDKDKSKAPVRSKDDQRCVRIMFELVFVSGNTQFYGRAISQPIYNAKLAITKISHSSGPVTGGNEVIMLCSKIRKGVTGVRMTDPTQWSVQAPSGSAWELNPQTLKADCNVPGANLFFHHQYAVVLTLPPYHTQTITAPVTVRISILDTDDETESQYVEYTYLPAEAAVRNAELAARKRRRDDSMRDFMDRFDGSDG

GST-Dm-Relish = target: T5, GST-Dm-Relish (Drosophila melanogaster, UniProt Q94527 99-473)
T5 sequence: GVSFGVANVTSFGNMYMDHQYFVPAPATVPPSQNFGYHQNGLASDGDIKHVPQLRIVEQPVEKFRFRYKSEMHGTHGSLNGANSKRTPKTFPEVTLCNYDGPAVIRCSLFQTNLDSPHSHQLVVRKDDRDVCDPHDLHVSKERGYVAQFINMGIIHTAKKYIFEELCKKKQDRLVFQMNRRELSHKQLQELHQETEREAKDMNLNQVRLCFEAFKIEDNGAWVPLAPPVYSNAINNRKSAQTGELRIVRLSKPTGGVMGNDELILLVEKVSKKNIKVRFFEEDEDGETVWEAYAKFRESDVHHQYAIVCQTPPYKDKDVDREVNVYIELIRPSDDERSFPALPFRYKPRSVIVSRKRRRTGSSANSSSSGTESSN

GST-Aq-NF-kB = target: T6, GST-Aq-NF-kB (Amphimedon queenslandica, UniProt A9Y5G7 2-389)
T6 sequence: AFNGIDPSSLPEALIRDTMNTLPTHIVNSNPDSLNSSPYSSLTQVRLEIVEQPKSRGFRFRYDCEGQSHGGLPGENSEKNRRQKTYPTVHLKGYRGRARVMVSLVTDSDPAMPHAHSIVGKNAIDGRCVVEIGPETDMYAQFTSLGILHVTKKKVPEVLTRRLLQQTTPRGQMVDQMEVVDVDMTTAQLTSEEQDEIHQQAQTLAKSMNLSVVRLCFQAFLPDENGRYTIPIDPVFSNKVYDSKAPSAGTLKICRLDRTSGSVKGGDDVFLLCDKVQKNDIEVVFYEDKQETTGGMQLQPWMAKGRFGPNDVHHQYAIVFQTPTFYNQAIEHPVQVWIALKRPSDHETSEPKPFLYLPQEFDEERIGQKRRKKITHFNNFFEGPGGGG

Sequence | binding signal (GST-Ap-NF-kB RHD) [z-score] | binding signal [1] [z-score] | binding signal [2] [z-score] | binding signal (GST-Co-NF-kB) [z-score] | binding signal (GST-Dm-Relish) [z-score] | binding signal (GST-Aq-NF-kB) [z-score]
CCGATTAACATCACAATTTTCCCTGATGTTAATCGGGTCTTGATTCGCTTGACGCTGCTG | 4.54 | 6.45 | 7.95 | 5.61 | 2.17 | 5.58
CCGATTAACATCAAATATTTCCCTGATGTTAATCGGGTCTTGATTCGCTTGACGCTGCTG | 3.87 | 6.57 | 6.99 | 5.89 | 4.25 | 6.66
CCGATTAACATCACTTTTTTCCCTGATGTTAATCGGGTCTTGATTCGCTTGACGCTGCTG | 2.9 | 4.9 | 6.59 | 6.08 | 2.28 | 3.49
CCGATTAACATCAGGGAAGACGTTGATGTTAATCGGGTCTTGATTCGCTTGACGCTGCTG | 1.82 | 1.64 | 1.93 | 1.67 |  | 1.11
CCGATTAACATCAGCCCCCCCCCTGATGTTAATCGGGTCTTGATTCGCTTGACGCTGCTG | 4.45 | 5.13 | 3.95 | 5.44 | 4.51 | 5.11
CCGATTAACATCACTCTTTCCCCTGATGTTAATCGGGTCTTGATTCGCTTGACGCTGCTG | 4.86 | 5.44 | 7.19 | 6.1 | 1.95 | 4.18
CCGATTAACATCAGCATGGGAAATGATGTTAATCGGGTCTTGATTCGCTTGACGCTGCTG | 1.97 | 2.72 | 2.33 | 1.93 |  | 1.67
CCGATTAACATCACTTTCCCCCCTGATGTTAATCGGGTCTTGATTCGCTTGACGCTGCTG | 5.84 | 5.86 | 7.31 | 9.03 | 4.29 | 5.34
CCGATTAACATCACTATTTTCCCTGATGTTAATCGGGTCTTGATTCGCTTGACGCTGCTG | 3.72 | 4.96 | 6.91 | 5.27 | 1.52 | 3.51
CCGATTAACATCAACCAATTCCCTGATGTTAATCGGGTCTTGATTCGCTTGACGCTGCTG | 2.49 | 3.94 | 3.98 | 1.83 |  | 3.16
CCGATTAACATCAGAGTTTTCCCTGATGTTAATCGGGTCTTGATTCGCTTGACGCTGCTG | 3.96 | 5.58 | 6.71 | 4.75 | 1.89 | 4.65
CCGATTAACATCAACCCCCCCCATGATGTTAATCGGGTCTTGATTCGCTTGACGCTGCTG | 5.53 | 4.32 | 3.55 | 4.94 | 5.75 | 4.01
CCGATTAACATCACGATTTTCCCTGATGTTAATCGGGTCTTGATTCGCTTGACGCTGCTG | 3.77 | 5.64 | 7.32 | 4.9 | 1.65 | 4.47
CCGATTAACATCAGAAATCCCAATGATGTTAATCGGGTCTTGATTCGCTTGACGCTGCTG | 2.44 | 2.13 | 1.82 | 1.84 | 5.13 | 2.14
CCGATTAACATCAACGTTTTCCCTGATGTTAATCGGGTCTTGATTCGCTTGACGCTGCTG | 3.04 | 4.61 | 6.7 | 4.29 | 1.51 | 3.21
CCGATTAACATCAAAGTTTTCCCTGATGTTAATCGGGTCTTGATTCGCTTGACGCTGCTG | 4.37 | 6.15 | 7.61 | 6.07 | 2.47 | 4.93
CCGATTAACATCACGGGGGGGAATGATGTTAATCGGGTCTTGATTCGCTTGACGCTGCTG | 6.98 | 5.54 | 6.1 | 9.46 | 5.39 | 5.91
CCGATTAACATCACGCCCCCCCCTGATGTTAATCGGGTCTTGATTCGCTTGACGCTGCTG | 5.3 | 4.2 | 4.8 | 3.87 | 4.72 | 4.89
CCGATTAACATCAAGGGAAAAAATGATGTTAATCGGGTCTTGATTCGCTTGACGCTGCTG | 3.77 | 5.84 | 7.2 | 5.23 | 1.86 | 4.83
CCGATTAACATCAAATCCCCCCTTGATGTTAATCGGGTCTTGATTCGCTTGACGCTGCTG | 8.14 | 6.82 | 7.98 | 6.62 | 7.95 | 6.8
CCGATTAACATCACACCCCCCCGTGATGTTAATCGGGTCTTGATTCGCTTGACGCTGCTG | 4.06 | 3.09 | 3.09 | 4.58 | 4.46 | 3.38
CCGATTAACATCAAATTCCCACGTGATGTTAATCGGGTCTTGATTCGCTTGACGCTGCTG | 2.06 | 3.63 | 3.63 | 2.77 | 3.95 | 2.61
